In the library only some 12% were active in any assay of this set; here they are far more common.
USP30 inh – human USP30 deubiquitinase inhibition; purified USP30, Ub-rhodamine cleavage fluorescence; inhibition, % at 25 µM; 5.3% of 47,000 active
USP17 inh – human USP17-like deubiquitinase inhibition; AID 1645855; 6.5% of 47,000 active; inhibition, % at 50 µM; purified USP17, Ub-rhodamine cleavage fluorescence, 3 h; A8MUK1
USP8 inh – inhibitors of human USP8 deubiquitinase; P40818; purified USP8, Ub-rhodamine cleavage fluorescence, 30 min; inhibition, % at 20 µM; 4.2% of 47,000 active
Numbers without * were called inactive; x = no result shown. Rule as the data show it: active = inhibition above about 30%; inactive = the rest.

SMILES	USP30 inh	USP17 inh	USP8 inh
CCOCCCNC(=O)c1ccc(Cn2c(=O)[nH]c3cc(OCC)c(OCC)cc3c2=O)cc1	x	11	7
Cn1c(SCc2ccccc2)nnc1-c1csc(-c2ccccc2)n1	53*	38*	22
Cc1ccc(S(=O)(=O)N2CC(C(=O)NCc3ccncc3)C3(CCOCC3)C2)cc1C (configuration not stated)	7	6	15
Cc1cccc2nnc(N3CCCC(C(=O)NCc4cccc(F)c4)C3)n12 (configuration not stated)	-130	-46	-19
CCc1onc(C)c1C(=O)N1C[C@@H](c2ccccc2)[C@@H]2NC(=O)CCCC[C@H]21	15	1	10
CC(C)OC(=O)c1cc2c(ccn2C)n1CC(=O)N1CCCC1	-280	-55	-13
COc1cccc(NC(=O)CN2C(=O)C3CCCC3=Nc3ccccc32)c1 (configuration not stated)	9	16	7
Cc1c(C(=O)N2CCOCC2)cnn1-c1cc(-c2nc(C(C)(C)C)no2)ccn1	15	-1	2
CCn1nc(C)c(CNC(=O)c2[nH]c3ccc(C)cc3c2NC(=O)c2cccc(C)c2)c1C	88*	77*	12
O=S(=O)(c1ccccc1)N1CCCCCC1C1CCN(Cc2nnc(C3CC3)o2)CC1 (configuration not stated)	-7	-20	-14
Cc1c(C(=O)N2CCCCCC2c2ccncc2)cnn1C (configuration not stated)	-3	1	7
Cc1cc(C)c(NC(=O)Cn2c(=O)n(CCC(=O)NCc3ccc4c(c3)OCO4)c(=O)c3sccc32)c(C)c1	27	75*	27
COc1ccc(CCNC(=O)CCn2c(=O)c3ccccc3n(Cc3ccc(F)cc3)c2=O)cc1OC	43*	46*	20
CC(=O)c1cccc(NC(=O)C2c3ccccc3C(=O)N(C3CCCC3)C23CCCCC3)c1 (configuration not stated)	-175	-7	65*
Cc1cccc(Cn2cnc3c(nnn3Cc3ccccc3F)c2=O)c1	-44	23	5
CC1=C(C(=O)c2ccc(Cl)cc2)C(c2ccc(C(C)C)cc2)NC(=O)N1 (configuration not stated)	-106	32*	73*
COc1ccc(CN2CCN(C(=O)NCc3ccco3)CC2)cn1	-107	x	-14
O=C(Nc1ccc(Cl)cc1)c1cc(CN2CCCC2)on1	10	-1	1
CCOc1ccc(CC(=O)NCC(=O)N2CCC3(CC2)NCCc2[nH]cnc23)cc1	9	10	30*
CNS(=O)(=O)c1ccc(Nc2ccc3c(c2)OCO3)c([N+](=O)[O-])c1	-15	21	-31
COC(=O)c1c(C)nn(C)c1-c1ccno1	31*	16	14
O=C(Cn1c(=O)n(Cc2ccc(C(=O)NCc3ccccc3Cl)cc2)c(=O)c2ccccc21)Nc1cccc(F)c1	20	16	16
Cn1c(=O)c2c(ncn2CCOc2cccc(Cl)c2)n(C)c1=O	-1	0	-1
COc1ccc2c(C)c(CC(=O)N3CCN(c4ccccc4)CC3)c(=O)oc2c1	12	-11	-3
O=C(Nc1ccc(F)c(F)c1)c1ccc(Cn2c(=O)c3cccn3c3cccnc32)cc1	-31	-1	20
SMILES	USP30 inh	USP17 inh	USP8 inh
O=C(c1ccco1)N1CCN=C1SCc1ccccc1F	-3	-12	1
CSC1=N/C(=C/c2ccccc2)C(=O)N1c1ccc(F)c(Cl)c1	33*	25	14
Cc1ccc(N2C(=O)N(CC(=O)Nc3ccc(N4CCOCC4)cc3)C(=O)C2C)cc1 (configuration not stated)	11	8	16
CS(=O)(=O)c1ccc(NC(=O)C2CN(c3nc4c(F)cccc4s3)C2)cc1	2	55*	-11
CCOC(=O)c1c(C)oc2ccc(N(C(=O)c3ccncc3)S(=O)(=O)c3ccc(OCC)cc3)cc12	-12	-17	-30
COc1ccc(CNC(=O)COc2ccccc2-c2nnc(-c3ccccc3)o2)cc1	-17	-6	-18
CC(C)c1ccc(NC(=O)C2C3C=CC4(O3)C2C(=O)N(C2CC2)C4C(=O)NC2CCCCC2)cc1 (configuration not stated)	4	x	6
O=C(CCc1nnc2n(Cc3ccc(F)cc3)c(=O)c3ccccc3n12)N1CCN(c2ccccn2)CC1	53*	21	5
CC(OC(=O)CCCc1c[nH]c2ccccc12)C(=O)Nc1ccccc1F (configuration not stated)	-19	2	3
COCCCNc1ncc(-c2cc(C)no2)c(-c2ccco2)n1	-1	-1	0
COc1ccc(Cl)cc1NC(=O)CN1CCCCCC1	7	0	8
COc1cc2c(cc1OC)C(c1ccccc1)N(CC(=O)N1CCOCC1)CC2 (configuration not stated)	-26	-8	-5
Cc1cccc(-c2nnc(SCC(=O)N3CCN(c4ccccc4)CC3)o2)c1	14	-32	5
Cn1c(=O)c2cc(C(=O)Nc3ccccc3)cnc2n(-c2ccc(F)cc2)c1=O	7	9	3
CC1(C)OC(=O)[C@]2(C)C[C@@H](C(=O)Nc3cnc4ccccc4c3)[C@@]1(C)N2	-13	1	4
CN(C)C(=O)N1CCN(S(=O)(=O)c2ccccc2)CC2(CC(=O)N(C)C2)C1 (configuration not stated)	17	0	11
CN1c2ccc(C(=O)Nc3ccccc3F)cc2-c2ccccc2S1(=O)=O	-1	-2	10
Cn1c(SCCOc2ccc(Cl)cc2)nnc1-c1ccc2c(c1)OCCO2	54*	18	10
O=C(c1ccccc1)c1c[nH]c2cc3c(cc2c1=O)OCO3	-127	-37	50*
Cc1ccc(CN(CCCn2ccnc2)Cc2cnn(C)c2)s1	1	1	30
CCCCNc1cc(CCC)nc2nc(-c3cccnc3)nn12	1	-11	0
Cc1cc2c(cc1CNC(=O)c1ccc3c(c1)OCCO3)OCCCO2	-12	-11	-3
O=C(Nc1nc(C(=O)NCc2cccnc2)co1)c1ccccc1	-35	-16	-82
O=C(NC1CCCC1)C(c1ccc(Cl)cc1)N(Cc1ccccc1F)C(=O)c1ccco1 (configuration not stated)	37*	19	26
O=C(CC1SC(N2CCOCC2)=NC1=O)Nc1cccc([N+](=O)[O-])c1 (configuration not stated)	31*	15	-48
O=C(OCC(Cc1ccccc1)N1Cc2ccccc2C1=O)c1ccccc1Cl (configuration not stated)	-13	22	16
O=C(c1ccncc1)N1C[C@@H]2OCC(=O)N(CC3CC3)[C@@H]2C1	-24	10	3
Cc1nc(Nc2ccccn2)cc(C2CCCN2CC(N)=O)n1 (configuration not stated)	15	16	12
COc1cc(NC(=O)Cn2c(=O)n(-c3ccc(CC(=O)NC4CCCC4)cc3)c(=O)c3ccccc32)cc(OC)c1	21	41*	63*
COc1cnc(CSc2ccc(F)cc2)cc1OCC(=O)Nc1ccccc1F	43*	41*	13

Screening results: PubChem BioAssay, Buhrlage Lab, Dana-Farber Cancer Institute and Novartis Institutes for BioMedical Research (Cambridge, Mass)
